Compound activity: PubChem BioAssay, several laboratories
Mtb FBA inh = Mtb fructose-bisphosphate aldolase inhibition; P9WQA3; purified M. tuberculosis FBA, fluorescence read-out; inhibition, % at 1 µM; 2.3% of 360,000 active; in the data active = inhibition above about 27%;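 note: 0% = vehicle and 100% = reference inhibitor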
Target sequence (P9WQA3 whole entry, looked up): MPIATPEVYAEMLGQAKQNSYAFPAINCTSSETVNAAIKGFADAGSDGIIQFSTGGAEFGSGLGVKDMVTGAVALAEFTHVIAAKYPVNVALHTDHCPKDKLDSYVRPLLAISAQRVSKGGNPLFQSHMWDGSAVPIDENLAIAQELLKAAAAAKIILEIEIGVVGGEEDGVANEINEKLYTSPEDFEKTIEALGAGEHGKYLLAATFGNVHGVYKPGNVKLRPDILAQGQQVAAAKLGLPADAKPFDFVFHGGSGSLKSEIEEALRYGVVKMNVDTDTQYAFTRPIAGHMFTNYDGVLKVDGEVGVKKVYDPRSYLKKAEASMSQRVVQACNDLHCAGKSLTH
GDH-TPI counter = GDH-TPI coupled enzyme inhibition counter-screen | GDH-TPI coupled enzyme counterscreen, NADH absorbance | inhibition, % at 4.8 µM | 1.2% of 360,000 active; in the data active = inhibition above about 30%;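 note: 0% = DMSO wells and 100% = wells lacking the enzyme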
BJeLR lethal = kills HRASV12-expressing BJeLR cells | BJeLR (HRASV12) viability, CellTiter-Glo ATP luminescence, 48 h | inhibition, % (concentration not given with the values) | 0.17% of 300,000 active | AID 1554; in the data active = inhibition above about 50%
PrPC surface inh = cell surface PrPC inhibition, primary TR-FRET screen; TR-FRET read-out; 0.43% of 370,000 active; inhibition, % at 13.8 µM; in the data active = inhibition above about 24%; note: 0% = median of the test wells and 100% = reference compound wells
PrP UTR inh = suppresses PrP 5' UTR mRNA reporter expression; cell-based PrP 5' UTR mRNA reporter, plate reader; inhibition, % (concentration not given with the values); 0.35% of 340,000 active; AID 488862; in the data active = inhibition above about 52%; note: 0 = median of the neutral control wells
PfHsp40 rescue = compounds rescuing yeast from Plasmodium falciparum HSP40 toxicity | S. cerevisiae expressing PfHsp40, growth rescue, ATP luminescence | growth rescue, % at 12.5 µM | 0.68% of 340,000 active | AID 504582; in the data active = growth rescue above about 28%, passing the limit was not always enough;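 note: yeast W303a lacking pdr1 and pdr3 grown in galactose medium; growth measured after three days at 30 °C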
Numbers without * were called inactive; nt = no result given; + = active, no number. Hits are enriched below; roughly 4.5% of the tested compounds scored in any of these assays.

SMILES	Mtb FBA inh	GDH-TPI counter	BJeLR lethal	PrPC surface inh	PrP UTR inh	PfHsp40 rescue
CCOC(=O)C(/C=C(\C#N)C(=O)OCC)=C(/N)N1CCN(c2ccccc2)CC1	0	36*	13	2	-30	-1
COc1ccc(CC(=O)NCc2ccccc2)cc1	-1	-6	28	11	-28	-1
C[C@@]12C(=O)Nc3ccc(Cl)cc3C(=O)N1[C@H]1c3ccccc3OC[C@@H]1[C@@H]2c1ccccc1	4	2	nt	nt	-25	118*
COc1ccc2c(C)c(CC(=O)N3CCN(C(=O)C4COc5ccccc5O4)CC3)c(=O)oc2c1 (centres undefined)	144*	12	8	3	5	2
COC(=O)[C@]12CCCCC=C1N(Cc1ccc(OC)cc1)C(=O)[C@@H]2CC(=O)N1CCCCC1	nt	nt	nt	-6	nt	nt
O=[N+]([O-])c1ccccc1Nc1c2ccccc2nc2ccccc12	5	5	6	9	-23	-1
Cc1ccc(C(=O)N/N=C\c2ccc[nH]2)cc1[N+](=O)[O-]	1	48*	9	1	-28	0
CCN(CC)C(=O)CC[C@H]1CC[C@]2(CCCN(C(=O)c3ccccc3)C2)O1	nt	nt	nt	0	nt	nt
CCN1CCN(C(=O)c2cc(-c3ccc(Cl)s3)nc3ccccc23)CC1	118*	21	-3	6	-6	0
COc1cc(C(=O)N/N=C/c2cn(Cc3cccc(F)c3)c3ccccc23)ccc1O	4	35*	3	6	5	0
Cc1ccc(-c2c(C#N)c(N)nc3c2CCCCC3)cc1	-1	8	2	13	17	0
O=C(O)c1cccc(-n2sc3ccccc3c2=O)c1	0	-2	nt	-2	-25	52*
O=c1[nH]c(-c2ccccn2)cc2ccccc12	121*	20	6	-7	-73	1
O=C(N/N=C/c1c[nH]c2ccc(Br)cc12)C1CC1	10	32*	2	10	-10	2
CC(NNC(=S)N1CCN(c2ccccn2)CC1)c1nccc2ccccc12 (centres undefined)	0	8	nt	-3	32	149*
Cc1csc(NC(=O)CSc2nnc(-c3ccoc3C)n2C(C)c2ccccc2)n1 (centres undefined)	-1	-2	2	-3	-12	-1
O=C(N=C1SC2CS(=O)(=O)CC2N1c1ccc(Br)cc1)C1CCCO1 (centres undefined)	-2	3	0	-4	-21	2
O=C(N/N=C/c1ccc([N+](=O)[O-])o1)C(=O)Nc1ccc(C(=O)O)cc1	-3	24	3	3	-1	-1
COc1ccc2oc(C(=O)N3CCN(S(=O)(=O)c4c(C)c(C)cc(C)c4C)CC3)c(C)c2c1	-1	-1	nt	-2	-8	1
COc1ccc(NC(=O)C2(C)Cc3c(-c4ccc(NC(C)=O)cc4)ccnc3O2)cc1 (centres undefined)	1	-8	nt	-5	nt	nt
COc1ccc(OC)c(NC(=O)CSc2nc3ccccc3cc2Cc2ccccc2)c1	1	20	-7	6	-12	5
CC1(C)C[C@@H](O)CC2(C1)C[C@]1(C)CC(O)[C@H]2C(C)(C)C1 (some centres undefined)	-1	16	-8	9	nt	nt
CCNS(=O)(=O)c1ccc2nc(NC(=O)c3cccnc3)sc2c1	-1	70*	15	-3	-27	0
Cc1ccccc1C(=O)OCC(=O)N(C)c1c(N)n(Cc2ccccc2)c(=O)[nH]c1=O	-2	1	-6	-2	-7	0
CNc1cncc(-c2ccccc2NC(C)=O)n1	19	12	nt	-10	nt	nt
SMILES	Mtb FBA inh	GDH-TPI counter	BJeLR lethal	PrPC surface inh	PrP UTR inh	PfHsp40 rescue
N#Cc1c(NC(=O)CSC2=NCCS2)sc2c1CCCC2	-3	9	11	2	-11	1
Cc1ccc(S(=O)(=O)c2cc3ccccc3oc2=O)cc1	3	19	-5	5	-4	0
CCN(CC(=O)Nc1ccc(NC(C)=O)cc1)C(=O)c1cccc(N2C(=O)c3ccccc3C2=O)c1	-2	2	nt	-7	-19	0
CNc1cnc(-c2ccc(C(=O)N3CCOCC3)cc2)cn1	+	16	nt	-1	nt	nt
CCOC(=O)C1=C(C)NC(C)=C(C(=O)OCC)C1c1cccs1	-3	8	-11	3	-6	0
O=C(CSc1cccc[n+]1[O-])Nc1ccccc1C(F)(F)F	0	10	nt	-2	-17	-1
C=CCN(CC#CC1=CCCCC1)Cc1ccc(OC)cc1OC	nt	nt	nt	5	nt	nt
c1ccc(-c2csc(Nc3cccnc3)n2)nc1	-1	5	-2	2	nt	0
Cc1ccc(NC(=S)N/N=C/c2ccc([N+](=O)[O-])s2)cc1	-20	13	-10	-18	-1	211*
